TROY signal inh – blocks TROY-dependent signaling in reporter cells; 360,000 compounds, 0.98% hits; AID 1347056; inhibition, % at 10 µM; Q293 LMP1-TROYcd NF-kB luciferase reporter, 4 h;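 active means compounds whose plate-normalised and pattern-corrected inhibition of the luciferase reporter signal at the single screening dose is 50% or more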
LMP1 NFkB inh – reduces LMP1-driven NF-kappaB luciferase signal; AID 504558; 350,000 compounds, 0.69% hits; inhibition, % at 12.5 µM; LMP1-induced NF-kappaB luciferase reporter cells, luminescence; in the data active means inhibition above about 41%; inconclusive means no clear call, values can overlap the other calls;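 further: 0% = neutral control wells and 100% = reference inhibitor control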
TWEAK-Fn14 inh – TWEAK-Fn14 signaling inhibition; TWEAK-stimulated Fn14 reporter cells, luciferase luminescence, 8 h; inhibition, % at 10 µM; 360,000 compounds, 2% hits; AID 1159606; in the data active means inhibition above about 50%
Peg3 promoter – reduces Peg3 promoter-driven luciferase expression in HeLa | inhibition, % at 20 µM | 360,000 compounds, 1.7% hits | HeLa PEG-Prom luciferase reporter, luminescence, overnight;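 active means inhibition of at least 50% at 20 µM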
Shn3 3UTR inh – inhibitors of Schnurri-3 3'UTR reporter in osteoblasts; Clone20 osteoblast Shn3 3'UTR firefly luciferase, 24 h; inhibition, % at 12.5 µM; 360,000 compounds, 0.52% hits; AID 588674;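 active means mean inhibition of at least 75% with every replicate also reaching 75%; inconclusive means mean inhibition at least 75% but some replicate below; inactive means mean inhibition below 75%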;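 further: 0% = median of neutral control wells and 100% = pilot-screen positive control compound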
TRPM1 prom inh – reduces MITF-dependent TRPM1 promoter luciferase signal | SK-MEL-5 TRPM1 promoter luciferase, 24 h | inhibition, % at 12.5 µM | 330,000 compounds, 0.83% hits;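 active means mean inhibition across replicates of 60% or more, whatever share of single replicates reaches that level; inconclusive means some that reach 60%, reason not given; inactive means mean inhibition across replicates below 60%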
* = called active by the depositor; u = inconclusive; x = no result shown; ! = a repeat was not active. Compounds with a hit are over-represented: about 4.1% of the library has one in this group of screens.

SMILES	TROY signal inh	LMP1 NFkB inh	TWEAK-Fn14 inh	Peg3 promoter	Shn3 3UTR inh	TRPM1 prom inh
Cc1ccc(OC(=O)CN2C(=O)c3ccccc3C2=O)cc1C	-5	5	9	-7	11	-2
Nc1c(Cl)cnn(-c2ccccc2)c1=O	-6	x	14	7	4	x
CCOC(=O)Cc1ccc(Nc2nc(NCc3cccs3)nc3ccsc23)cc1	55*	x	65*	31	77	x
Cc1cccc(COC(=O)CCCNC(=O)c2ccc(Cl)cc2)c1	-9	2	-6	7	-10	-1
CCN(CC(=O)Nc1ccc(NC(C)=O)cc1)C(=O)c1cccnc1Sc1ccc(C)c(C)c1	-8	41*	-14	3	2	3
CC(=O)Nc1ccc(OCCCNC(=O)c2c(-c3ccccc3)noc2C)cc1	2	58*	4	11	22	10
O=C(c1ccc([N+](=O)[O-])cc1)N1CCN(c2ncccn2)CC1	-18	-3	12	9	-3	1
COc1ccc(Nc2nc(N3CCOCC3)nc(N3CCOCC3)n2)cc1Cl	11	-5	-12	-4	14	-7
Cc1ccc(C(=O)c2ccccc2C(=O)OCC(=O)Nc2cccc([N+](=O)[O-])c2)cc1	16	-4	29	-4	20	-9
CCC(NC(C)C)C(O)c1ccc(O)c2[nH]c(=O)ccc12 (stereo not drawn)	11	74*	-17	7	10	-1
Cc1ccc(S(=O)(=O)Nc2ccc3c(c2)OCCO3)cc1C	80*	23	87*	-40	12	13
COc1cccc(CNCCc2c[nH]c3ccccc23)c1OCc1ccccc1	20	-5	13	105*	u	94*
COc1cc(OC)cc(-c2nc3ccccc3c(=O)n2OC(=O)c2ccccc2C)c1	21	23	43	53*	3	-3
COc1ccc(Nc2cc(C)nc3ccc(OC)cc23)cc1	9	-8	0	8	-37	4
CC(C)n1cnc2cc(NCc3nc4ccccc4n3C)ccc21	67*	-36	60*	-187	-57	-9
COc1ccc(OCc2cccc(C(=O)NN)c2)cc1	-55	62*	-30	-24	21	50
CCOc1c(Cl)cc(CNc2ccc(N3CCCC3)cc2)cc1OC	-5	0	56*	-53	-11	2
NC(=O)c1ccc(NC(=O)CSc2nnc(-c3cccnc3)n2Cc2ccco2)cc1	4	-7	-1	-12	-20	-6
S=C(Nc1ccc(OCc2ccccc2)cc1)Nc1cccc(Cl)c1Cl	-23	74*	-8	-10	-15	-16
Cc1ccc(O)c(C(=O)c2cnn(C(=O)c3cccc(S(=O)(=O)N(C)C)c3)c2)c1	40	-7	63*	-3	7	-5
Cc1ccc(C)c(Cn2c3ccccc3c3cnn(CC(=O)NCCCN4CCCCC4)c(=O)c32)c1	-24	-5	-9	86*	3	u
COc1ccc(CN(C)C[C@@H]2OCCCC[C@H](C)Oc3ccc(NC(=O)Nc4ccc(F)cc4)cc3C(=O)N([C@H](C)CO)C[C@H]2C)cc1	-6	6	0	74*	4	x
C#CCN(C[C@@H]1[C@@H](OC(=O)NCCCCCC)[C@@H](OC(=O)NCCCCCC)Cn2c(=O)ccc(=O)n21)S(=O)(=O)c1ccc(C)cc1	88*	90*	106*	98*	81	x
COc1cccc(OCCCn2cc(/C=C3/C(=N)N4C=C(C)SC4=NC3=O)c3ccccc32)c1	10	5	27	35	23	-10
O=C(c1cc(-c2ccc3c(c2)OCO3)on1)N1CCCCC1	48	27	78*	-60	-17	-12
SMILES	TROY signal inh	LMP1 NFkB inh	TWEAK-Fn14 inh	Peg3 promoter	Shn3 3UTR inh	TRPM1 prom inh
Fc1ccc(C2=Nc3cccc4cccc(c34)N2)cc1	4	-11	3	21	-7	1
CCc1nnc(NC(=O)c2cc3c(s2)CCCCC3)s1	-11	-15	20	-162	-25	-17
Cc1ccc(S(=O)(=O)c2ccc([N+](=O)[O-])o2)cc1	59*	u	102*	105*	95*	96*
Cc1cccc(-c2n[nH]c(=S)n2C)c1	-5	-4	-4	19	-10	6
COc1ccc([C@H]2CC(=O)C=C(c3ccc(C)c(F)c3)C2)cc1	-16	-2	-11	-35	-26	-16
COc1cccc(N(C(=O)c2snc(C(N)=O)c2N)C(C(=O)NCc2ccccc2)c2ccc(O)cc2)c1 (stereo not drawn)	23	-6	24	28	3	0
CN1CCN(c2ccccc2NC(=O)c2ccc([N+](=O)[O-])o2)CC1	-4	-7	8	61*	14	79*
O=S(=O)(CCN1CCCCC1)CCS(=O)(=O)CCN1CCCCC1	61*	2	10	-10	5	-2
Cc1ccc(C(=O)OCC(=O)NCc2ccc(F)cc2)o1	3	2	2	-4	-11	1
COC(=O)CCCC(=O)NC1CCCc2c1cnn2-c1ccc(F)cc1F (stereo not drawn)	-3	-8	-8	2	-13	12
CCOC(=O)c1ccccc1NC(=O)COC(=O)CCC(=O)c1ccccc1	-8	-6	-7	3	-16	2
CC(C)C(C)NC(=O)COc1ccc(Sc2ccc(OCC(=O)NC(C)C(C)C)cc2)cc1 (stereo not drawn)	28	17	66*	19	78	14
O=C(Nc1ccc([N+](=O)[O-])cc1)Nc1ccc(OC(F)F)c(Cl)c1	61*	68*	82*	99*	88*	76*
CNC(=O)CCC(=O)Nc1ccc(C)cc1	-5	-5	-3	-3	20	27
CC(C)c1cccc(C(C)C)c1OC(=O)[C@H]1OC(c2ccc(Br)cc2)=C[C@@H]1c1ccc(Br)cc1	13	3	32	47	26	-1
O=C(CSc1n[nH]c(-c2ccccn2)n1)Nc1cccc(Cl)c1	8	37	21	38	92*	33
N#C/C(=N\Nc1ccc(S(=O)(=O)N2CCCCC2)cc1)C(N)=S	38	4	50*	19	1	-15
CC(C)(C)c1ccc(C(CC(=O)O)NC(=O)C23CC4CC(CC(C4)C2)C3)cc1 (stereo not drawn)	7	-5	20	-20	16	-4
C=CCC[C@@H](Cc1ccc(F)cc1)C(=O)OC[C@@H](NC(=O)[C@@H](CC=C)CC(=O)N(CCO)Cc1ccccc1)c1ccccc1	30	5	43	38	10	8
Cc1ccc(NC(=O)c2cnn(-c3ccccc3)c2C)c(C)c1	-17	-12	-30	-283	-84	-59

High-throughput results deposited in PubChem by several laboratories.
